The source made the active and inactive calls.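 The calls were made as follows, unless noted: active = viability loss from added drug above about 55%, and viability with drug at most 40%, in both replicates (limit read from the data, passing the limit was not always enough); inconclusive = both conditions met in only one replicate; inactive = neither replicate meets both conditions.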

The first experiment is described as follows: growth inhibitors of H69AR lung tumor, primary screen, human, duplicate replicates (AID 580;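 active = viability at or under a set limit in both replicates, limit being median viability minus 3 SD, cut at about 48% in these data, passing the limit was not always enough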;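 also: 100% = mean luminescence of untreated wells and 0% = no signal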). The conditions noted are these: H69AR lung tumor cells viability, ATP luminescence, 72 h; at 10 µM; hits give low values.
Regarding `O=C1OCCC1NC1=NCCC1` (stereo not given), the viability is 100% (inactive).
The same measure, in the same setting: with `CN1C(=O)N(C)C(=O)C2(Cc3ccccc3N3CCOCC32)C1=O` (stereo not given) the figure was 102% (inactive); with `O=c1[nH]c(=O)n(Cc2ccco2)c(O)c1C=NCCCn1ccnc1`, 95.2% (inactive).
For the compound `CC1CCC(C(=O)NC(C(=O)N2CCC3(CC2)OCCO3)C(C)C)CC1` (stereo not given), the viability is 99.5% (inactive).
On to `COc1ccccc1N1CCN(Cc2cccc(OC)c2O)CC1`, for which the viability is 91.6% (inactive).
For `O=C1CC(c2ccccc2)CC(O)=C1C=NCCN1CCN(C(=O)Cc2ccccc2)CC1` (stereo not given), the viability was 92.1% (inactive).
The same measure, in the same setting: with `OCCOCC#CCN1CCOCC1` the figure was 93.8% (inactive); with `NC(=O)CSP(=O)(c1ccccc1)c1ccccc1`, 102% (inactive); with `CC1(C)C(c2ccccc2)=NC(c2cccnc2)N1O` (stereo not given), 95.3% (inactive).
`CCCCCCC(N)CC(=O)O` (stereo not given): the viability was 94.8% (inactive).
Consider `CCN(CC)CCN=Cc1c(O)n(CCC2=CCCCC2)c(=O)[nH]c1=O`, for which the viability was 74.7% (inactive).
`CCN1c2nc3c(C)cccn3c(=O)c2CC2(C(=O)N(C)C(=O)N(C)C2=O)C1C` (stereo not given): the viability was 91.4% (inactive).
As for `C=CCn1c(O)c(C=NCCN(C)C)c(=O)[nH]c1=O`, the viability was 97.2% (inactive).
As to `Cc1ccccc1NC1=NCCCS1`, the viability was 95.1% (inactive).
As to `CN1CCC(N(C)c2ncnc3ccc(Br)cc23)CC1`, the viability was 87.9% (inactive).
For the compound `O=c1[nH]c(=O)n(Cc2ccccc2)c(O)c1C=NCCCO`, the viability is 117% (inactive).
Same read-out and setting: with `O=C1CC(N2CCC(n3c(=O)[nH]c4ccccc43)CC2)C(=O)N1c1ccc(F)cc1` (stereo not given) the figure was 103% (inactive); with `Cc1cc(NC(=O)COC(=O)c2c(C)nn(Cc3ccccc3)c2Cl)no1`, 105% (inactive).
For `CN(C)c1cc(N)c2c(n1)CCC2` (tested in a mixture with another compound), the viability was 86.1% (inactive).
For the compound `c1ccc(C2CC3CC(c4ccco4)N2O3)cc1` (stereo not given), the viability is 113% (inactive).
Consider `c1cncc(CNC2=NCCCCC2)c1`, for which the viability was 97.4% (inactive).
Take `C=CCn1c(O)c(C(C)=NCc2cccnc2)c(=O)[nH]c1=O`: the viability is 92.2% (inactive).
With `NCCc1ccc(O)cc1`, the viability is 96.2% (inactive).
For `COc1ccc(C(=O)C(C)(C)NO)cc1`, the viability was 86.5% (inactive).
As for `CCOC(=O)c1cccc([P+](=O)O)c1`, the viability was 96.5% (inactive).
With `O=C(CCCOc1ccc(Cl)cc1Cl)N1CCC2(CC1)OCCO2`, the viability is 92.5% (inactive).
The same measure, in the same setting: with `CCCCOc1ccc(CN2CCN(CCO)CC2)cc1` the figure was 90.1% (inactive); with `CSc1ccc(CNC2CN3CCC2CC3)cc1` (stereo not given), 89.1% (inactive); with `CCCCn1c(O)c(C(C)=NCCc2ccccc2)c(=O)[nH]c1=O`, 100% (inactive).
Turning to `O=C(c1sc2ccccc2c1Cl)N1CCC2(CC1)OCCO2`, the viability was 109% (inactive).
Consider `N#Cc1ccccc1Cn1cc(C(=O)c2ccco2)c2ccccc21`, for which the viability was 82% (inactive).
As for `COc1ccc(CC2C(=O)NC(=O)NC2=O)c(OC)c1`, the viability was 106% (inactive).
The same measure, in the same setting: with `CCCCn1c(O)c(C(CC)=Nc2cccc(C(=O)O)c2)c(=O)[nH]c1=O` the figure was 102% (inactive); with `COc1cc(C2NCc3ccccc3-n3cccc32)ccc1O` (stereo not given), 101% (inactive); with `Cc1ccc(CS(=O)(=O)CCC(=O)N2CCC3(CC2)OCCO3)cc1`, 97.7% (inactive).
In the case of `COc1cc(/C=N/n2cnnc2)ccc1OC(=O)N(C)C`, the viability is 102% (inactive).
For `CC#CP(=O)(OCC)C(O)(c1ccccc1)C(F)(F)F` (stereo not given), the viability is 96.9% (inactive).
On to `CCOC(=O)C(O)(c1ccc(N(CC)C(=O)OC)cc1)C(F)(F)F` (stereo not given), for which the viability is 109% (inactive).
In the case of `CC(C)(C)C(O)C(Oc1ccc(Cl)cc1)n1cncn1` (stereo not given), the viability was 87.2% (inactive).
In the case of `COC(=O)c1c(C)n(Cc2ccc3c(c2)OCO3)c2ccc(O)cc12`, the viability is 105% (inactive).

The nature of a further experiment: reversal of MRP1-mediated doxorubicin resistance, pilot screen, H69AR cells, doxorubicin co-treatment (AID 601). Conditions: H69AR cells + 2 uM doxorubicin, CellTiter-Glo, 72 h; at 10 µM; hits give high values. Background: In ATP-based viability assays light output follows the ATP content of the culture.
With `O=C1OCCC1NC1=NCCC1` (stereo not given), the differential viability (reversal) was 13.1% (inactive).
For `CN1C(=O)N(C)C(=O)C2(Cc3ccccc3N3CCOCC32)C1=O` (stereo not given), the differential viability (reversal) is 8.12% (inactive).
`O=c1[nH]c(=O)n(Cc2ccco2)c(O)c1C=NCCCn1ccnc1`: the differential viability (reversal) was 0.33% (inactive).
In the case of `CC1CCC(C(=O)NC(C(=O)N2CCC3(CC2)OCCO3)C(C)C)CC1` (stereo not given), the differential viability (reversal) is 8.49% (inactive).
As to `COc1ccccc1N1CCN(Cc2cccc(OC)c2O)CC1`, the differential viability (reversal) is 5.07% (inactive).
With `O=C1CC(c2ccccc2)CC(O)=C1C=NCCN1CCN(C(=O)Cc2ccccc2)CC1` (stereo not given), the differential viability (reversal) was -2.69% (inactive).
Regarding `OCCOCC#CCN1CCOCC1`, the differential viability (reversal) was 3.84% (inactive).
On to `NC(=O)CSP(=O)(c1ccccc1)c1ccccc1`, for which the differential viability (reversal) was 10.1% (inactive).
Consider `CC1(C)C(c2ccccc2)=NC(c2cccnc2)N1O` (stereo not given), for which the differential viability (reversal) was -4.39% (inactive).
For the compound `CCCCCCC(N)CC(=O)O` (stereo not given), the differential viability (reversal) was 5.24% (inactive).
Turning to `CCN(CC)CCN=Cc1c(O)n(CCC2=CCCCC2)c(=O)[nH]c1=O`, the differential viability (reversal) is -11.4% (inactive).
For the compound `CCN1c2nc3c(C)cccn3c(=O)c2CC2(C(=O)N(C)C(=O)N(C)C2=O)C1C` (stereo not given), the differential viability (reversal) was 4.38% (inactive).
In the case of `C=CCn1c(O)c(C=NCCN(C)C)c(=O)[nH]c1=O`, the differential viability (reversal) is 3.12% (inactive).
Turning to `Cc1ccccc1NC1=NCCCS1`, the differential viability (reversal) was -1.09% (inactive).
Take `CN1CCC(N(C)c2ncnc3ccc(Br)cc23)CC1`: the differential viability (reversal) is -25.8% (inactive).
Consider `O=c1[nH]c(=O)n(Cc2ccccc2)c(O)c1C=NCCCO`, for which the differential viability (reversal) is 27.1% (inactive).
As to `O=C1CC(N2CCC(n3c(=O)[nH]c4ccccc43)CC2)C(=O)N1c1ccc(F)cc1` (stereo not given), the differential viability (reversal) is 3.01% (inactive).
In the case of `Cc1cc(NC(=O)COC(=O)c2c(C)nn(Cc3ccccc3)c2Cl)no1`, the differential viability (reversal) was 19% (inactive).
`CN(C)c1cc(N)c2c(n1)CCC2` (tested in a mixture with another compound): the differential viability (reversal) is -1.48% (inactive).
Same read-out and setting: with `c1ccc(C2CC3CC(c4ccco4)N2O3)cc1` (stereo not given) the figure was 22.5% (inactive); with `c1cncc(CNC2=NCCCCC2)c1`, 6.13% (inactive); with `C=CCn1c(O)c(C(C)=NCc2cccnc2)c(=O)[nH]c1=O`, 4.8% (inactive).
As for `NCCc1ccc(O)cc1`, the differential viability (reversal) is 4.17% (inactive).
Same read-out and setting: with `COc1ccc(C(=O)C(C)(C)NO)cc1` the figure was -2.28% (inactive).
For the compound `CCOC(=O)c1cccc([P+](=O)O)c1`, the differential viability (reversal) is -0.595% (inactive).
For `O=C(CCCOc1ccc(Cl)cc1Cl)N1CCC2(CC1)OCCO2`, the differential viability (reversal) was 11.1% (inactive).
For the compound `CCCCOc1ccc(CN2CCN(CCO)CC2)cc1`, the differential viability (reversal) was 12.2% (inactive).
As for `CSc1ccc(CNC2CN3CCC2CC3)cc1` (stereo not given), the differential viability (reversal) is 7.31% (inactive).
Turning to `CCCCn1c(O)c(C(C)=NCCc2ccccc2)c(=O)[nH]c1=O`, the differential viability (reversal) was 4.16% (inactive).
Still for that read-out and setting: with `O=C(c1sc2ccccc2c1Cl)N1CCC2(CC1)OCCO2` the figure was 6.83% (inactive); with `N#Cc1ccccc1Cn1cc(C(=O)c2ccco2)c2ccccc21`, -3.02% (inactive).
Regarding `COc1ccc(CC2C(=O)NC(=O)NC2=O)c(OC)c1`, the differential viability (reversal) is 4.86% (inactive).
For `CCCCn1c(O)c(C(CC)=Nc2cccc(C(=O)O)c2)c(=O)[nH]c1=O`, the differential viability (reversal) was 9.65% (inactive).
`COc1cc(C2NCc3ccccc3-n3cccc32)ccc1O` (stereo not given): the differential viability (reversal) is 9.64% (inactive).
For `Cc1ccc(CS(=O)(=O)CCC(=O)N2CCC3(CC2)OCCO3)cc1`, the differential viability (reversal) is 9.99% (inactive).
For the compound `COc1cc(/C=N/n2cnnc2)ccc1OC(=O)N(C)C`, the differential viability (reversal) was 9.57% (inactive).
For `CC#CP(=O)(OCC)C(O)(c1ccccc1)C(F)(F)F` (stereo not given), the differential viability (reversal) was 14.4% (inactive).
For the compound `CCOC(=O)C(O)(c1ccc(N(CC)C(=O)OC)cc1)C(F)(F)F` (stereo not given), the differential viability (reversal) is 20.5% (inactive).
Consider `CC(C)(C)C(O)C(Oc1ccc(Cl)cc1)n1cncn1` (stereo not given), for which the differential viability (reversal) is 5.54% (inactive).
Turning to `COC(=O)c1c(C)n(Cc2ccc3c(c2)OCO3)c2ccc(O)cc12`, the differential viability (reversal) is 5.33% (inactive).

A word on the viability: it is a read-out of living cells in per cent, often relative to untreated cells.

The record behind these values is PubChem BioAssay.
